Reference: PubChem BioAssay AID1159580 (chemical genetic matrix, 2015)
Among all 5,500 compounds or so, about 2,000 (36%) were called active. Not shown: some 18% with an inconclusive outcome. No stated cut-off is given here; in the data, active means normalized growth mostly below about 0.91 (no sharp cut-off); inconclusive means no clear call, values can overlap the other calls; inactive means mostly above about 0.92. The list shows a part of the results.

Test: chemical genetic growth profiling, strain panel (AID 1159580);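 further: tested at 20 µM; growth read once vehicle control cultures reached saturation at 30 °C; 1 = growth at the plate median or of vehicle wells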
Settings: S. cerevisiae deletion strains, growth OD
[1] = locus YAL013W, strain DEP1, stronger effect = lower value
[2] = locus YAL040C, strain CLN3, stronger effect = lower value
[3] = locus YCL061C, strain MRC1 (second series), stronger effect = lower value
[4] = locus YDR150W, strain NUM1, stronger effect = lower value
[5] = locus YDR363W, strain ESC2, stronger effect = lower value
[6] = locus YER002W, strain NOP16, stronger effect = lower value
[7] = locus YGR229C, strain SMI1, stronger effect = lower value
[8] = locus YMR263W, strain SAP30, stronger effect = lower value
[9] = locus YMR307W, strain GAS1, stronger effect = lower value
[10] = locus YNL128W, strain TEP1, stronger effect = lower value
[11] = locus YNL153C, strain GIM3, stronger effect = lower value
[12] = locus YNL175C, strain NOP13, stronger effect = lower value
[13] = locus YNL197C, strain WHI3, stronger effect = lower value
[14] = locus YNL224C, strain SQS1, stronger effect = lower value
[15] = locus YOR083W, strain WHI5 (second series), stronger effect = lower value
[16] = locus YPL241C, strain CIN2, stronger effect = lower value
[17] = locus YDL101C, strain DUN1, stronger effect = lower value
[18] = locus YGR078C, strain PAC10, stronger effect = lower value
[19] = locus YHR030C, strain SLT2, stronger effect = lower value
[20] = locus YJR075W, strain HOC1, stronger effect = lower value
[21] = locus YPL055C, strain LGE1, stronger effect = lower value

Measured: normalized growth

Cc1nc2n(c(=O)c1CCN1CCC(c3noc4cc(F)ccc34)CC1)CCCC2
inactive: [1] 0.998 | [2] 1.02 | [3] 1.01 | [4] 1 | [5] 0.988 | [6] 1 | [7] 1 | [8] 1 | [9] 1.02 | [10] 1.03 | [11] 1.01 | [12] 1.01 | [13] 1.01 | [14] 1 | [15] 1 | [16] 1

Cc1cc(CN2CC(C)OC(C)C2)cc(C)c1O (stereo unspecified)
inactive: [1] 1.01 | locus YBR229C, strain ROT2, stronger effect = lower value 1.01 | [17] 1.09 | [4] 1.08 | locus YEL061C, strain CIN8, stronger effect = lower value 0.997 | [18] 1.02 | [19] 1.03 | locus YHR087W, strain rtc3, stronger effect = lower value 0.976 | locus YJR043C, strain POL32, stronger effect = lower value 1.03 | [20] 1 | locus YKL190W, strain CNB1, stronger effect = lower value 0.974 | locus YLR039C, strain RIC1, stronger effect = lower value 1.05 | locus YLR058C, strain SHM2 (second series), stronger effect = lower value 0.991 | locus YLR085C, strain ARP6, stronger effect = lower value 1.03 | locus YLR262C, strain YPT6, stronger effect = lower value 0.954 | locus YML094W, strain GIM5, stronger effect = lower value 0.996 | locus YMR219W, strain ESC1, stronger effect = lower value 0.997 | [8] 1.05 | [10] 0.988 | [11] 1.04 | locus YNL298W, strain CLA4 (second series), stronger effect = lower value 1.02 | locus YNL322C, strain KRE1, stronger effect = lower value 0.994 | locus YNR030W, strain Alg12, stronger effect = lower value 0.992 | locus YOL006C, strain TOP1, stronger effect = lower value 0.975 | [21] 1.01 | [16] 1.03 | locus YPR135W, strain CTF4, stronger effect = lower value 1.04

O=C(Nc1ccc(Cl)cc1)O/N=C\c1ccn(-c2ccccc2)n1
active: [19] 0.611 | locus YHR205W, strain SCH9, stronger effect = lower value 0.559 | locus YJR066W, strain TOR1 (second series), stronger effect = lower value 0.605 | locus YLR113W, strain HOG1, stronger effect = lower value 0.6 | locus YPL256C, strain CLN2, stronger effect = lower value 0.662
inactive: locus YAR019C, strain CDC15, stronger effect = lower value 0.958 | locus YBL105C, strain PKC1, stronger effect = lower value 0.963 | locus YBR135W, strain CKS1, stronger effect = lower value 0.95 | locus YBR136W, strain MEC1, stronger effect = lower value 0.937 | locus YBR160W, strain CDC28, stronger effect = lower value 0.962 | locus YDL017W, strain CDC7, stronger effect = lower value 0.971 | locus YDL028C, strain MPS1, stronger effect = lower value 0.955 | [17] 0.975 | locus YDL108W, strain KIN28, stronger effect = lower value 0.941 | locus YDL132W, strain cdc53, stronger effect = lower value 0.954 | locus YDL214C, strain PRR2, stronger effect = lower value 0.8 | locus YDR052C, strain DBF4, stronger effect = lower value 0.982 | locus YDR054C, strain cdc34, stronger effect = lower value 0.952 | locus YDR226W, strain ADK1, stronger effect = lower value 0.965 | locus YDR477W, strain SNF1, stronger effect = lower value 0.859 | locus YER123W, strain YCK3, stronger effect = lower value 0.811 | locus YER133W, strain GLC7, stronger effect = lower value 0.882 | locus YFL009W, strain cdc4, stronger effect = lower value 0.961 | locus YFL029C, strain CAK1, stronger effect = lower value 0.955 | locus YFR003C, strain YPI1, stronger effect = lower value 0.96 | locus YFR019W, strain FAB1, stronger effect = lower value 0.956 | locus YFR028C, strain CDC14, stronger effect = lower value 0.953 | locus YGR040W, strain KSS1, stronger effect = lower value 0.876 | locus YGR052W, strain FMP48, stronger effect = lower value 0.845 | locus YGR092W, strain DBF2, stronger effect = lower value 0.775 | locus YHR079C, strain IRE1, stronger effect = lower value 0.654 | locus YHR082C, strain KSP1, stronger effect = lower value 0.835 | locus YIL147C, strain SLN1, stronger effect = lower value 0.953 | locus YJL095W, strain BCK1, stronger effect = lower value 0.738 | locus YJL128C, strain PBS2, stronger effect = lower value 0.877 | locus YJL157C, strain FAR1, stronger effect = lower value 0.857 | locus YJR016C, strain ILV3, stronger effect = lower value 0.961 | locus YJR066W, strain TOR1, stronger effect = lower value 0.834 | locus YKL048C, strain ELM1, stronger effect = lower value 0.886 | locus YKL067W, strain YNK1, stronger effect = lower value 0.82 | locus YKL101W, strain HSL1, stronger effect = lower value 0.798 | locus YKL193C, strain SDS22, stronger effect = lower value 0.948 | locus YKL203C, strain TOR2, stronger effect = lower value 0.947 | locus YLR133W, strain CKI1, stronger effect = lower value 0.829 | locus YLR403W, strain SFP1, stronger effect = lower value 0.87 | locus YML070W, strain DAK1, stronger effect = lower value 0.804 | locus YMR001C, strain CDC5, stronger effect = lower value 0.95 | locus YMR205C, strain PFK2 (second series), stronger effect = lower value 0.779 | locus YMR277W, strain FCP1, stronger effect = lower value 0.948 | locus YNL006W, strain LST8, stronger effect = lower value 0.954 | locus YNL020C, strain ARK1, stronger effect = lower value 0.782 | locus YNL161W, strain CBK1, stronger effect = lower value 0.97 | locus YNL183C, strain NPR1, stronger effect = lower value 0.732 | locus YNL207W, strain RIO2, stronger effect = lower value 0.954 | locus YNL222W, strain SSU72, stronger effect = lower value 0.946 | locus YNL307C, strain MCK1 (second series), stronger effect = lower value 0.785 | locus YOL078W, strain AVO1, stronger effect = lower value 0.956 | locus YOL136C, strain PFK27, stronger effect = lower value 0.797 | locus YOR061W, strain CKA2, stronger effect = lower value 0.875 | locus YOR119C, strain RIO1, stronger effect = lower value 0.929 | locus YOR231W, strain MKK1, stronger effect = lower value 0.688 | locus YOR329C, strain SCD5, stronger effect = lower value 0.954 | locus YPL031C, strain PHO85, stronger effect = lower value 0.851 | locus YPL153C, strain RAD53, stronger effect = lower value 0.885 | locus YPL204W, strain HRR25, stronger effect = lower value 0.869 | locus YPL209C, strain IPL1, stronger effect = lower value 0.959 | locus YPR025C, strain CCL1, stronger effect = lower value 0.953 | locus YPR106W, strain ISR1, stronger effect = lower value 0.937 | locus YPR111W, strain DBF20, stronger effect = lower value 0.929 | strain NNK1, stronger effect = lower value 0.903 | strain TSCII, stronger effect = lower value 0.95

CS(=N)(=O)CC[C@H](N)C(=O)O (stereo partly specified)
inactive: [1] 0.995 | [2] 0.993 | [3] 0.997 | [4] 1.02 | [5] 0.962 | [6] 1 | [18] 0.969 | [20] 1.01 | [8] 1.01 | [10] 0.991 | [12] 0.989 | [13] 0.983 | [14] 0.999 | [15] 0.989 | [21] 1 | [16] 1

N[C@@H](Cc1ccc(O)c(I)c1)C(=O)O
inactive: [1] 0.997 | [2] 0.991 | [3] 1 | [5] 1.01 | [6] 1.02 | [18] 1.01 | [7] 1.01 | [20] 0.991 | [9] 0.992 | [11] 1 | [12] 1 | [13] 0.997 | [14] 1.01 | [15] 1.02 | [21] 0.979 | [16] 0.993
